PubChem BioAssay (NCATS)
A number with no mark means an inactive call. Records with an inconclusive call do not appear. A call without a number means that no potency is given here. The source made the active and inactive calls. Unless noted, calls follow the shape of the dose curve; as a rule, active = well fitted curve in the direction sought with a large enough effect; inconclusive = small, poorly fitted or top-dose-only effect, or another doubt; inactive = no such curve, though single readings can be large; an effect the other way counts as inactive or inconclusive.

Key:
[1] = AP1 Signaling Pathway (AID 357; active = well fitted curve in either direction with a large enough effect, not every such curve was filed as active;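 also: ME-180 reporter cells stimulated with EGF at its EC50 level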); conditions: ME-180 AP-1-bla reporter, EGF-induced, beta-lactamase ratio, 5 h; at 7.69 µM (top of the series) unless noted
Summary of the method: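 Cells are seeded overnight, exposed to compound titrations and an EC50 level of EGF for 5 hours at 37 °C, then loaded with CCF4 dye for 2.5 hours. Beta-lactamase activity under the AP-1 element is read as a blue/green ratio.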

[2] = target: Cytochrome P450 1A2 (Homo sapiens) (UniProt P05177); experiment: p450-cyp1a2 (AID 410; calls by dose curve)
Summary of the method: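 Luminescent demethylation readout: Luciferin-ME (100uM, equal to Km) turned over by 20nM CYP1A2 for 60 min at room temperature after NADPH regeneration addition, following 10 min compound preincubation. Normalization used 57 uM furafylline as full inhibition.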

[3] = NFAT Signaling Pathway (AID 444; active = well fitted curve in either direction with a large enough effect, not every such curve was filed as active;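 also: carbachol stimulus at about its EC50 of 1 µM final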); conditions: Jurkat NFAT-bla M1, carbachol, beta-lactamase ratio, 5 h; at 7.69 µM (top of the series) unless noted
Summary of the method: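 Jurkat cells carrying an NFAT-driven β-lactamase reporter and co-transfected muscarinic M1 receptor were treated with compound plus carbachol (1 uM final, an EC50 level) for 5 h at 37 °C. CCF4 loading followed for 1 h at RT; 460/530 nm ratio gave %activity.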

[4] = Stat Signaling Pathway (AID 446; active = well fitted curve in either direction with a large enough effect, not every such curve was filed as active;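 also: ME-180 cervical cancer cells given 40 pM IL-6 alongside compound; SIE-controlled beta-lactamase reporter measured as 460/530 nm FRET emission ratio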); conditions: ME-180 (cervical carcinoma) SIE beta-lactamase reporter, IL-6 stimulated, 5 h; at 7.69 µM (top of the series) unless noted
Summary of the method: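 Normalization used AC90 stimulation (300 pM IL-6) and AC90 inhibition (125 nM pan-JAK inhibitor at 40 pM IL-6). The underlying signal is SIE-driven beta-lactamase in ME-180 cells after 5 h IL-6 exposure with compound.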

[5] = target: Glucocorticoid receptor (Homo sapiens) (UniProt P04150); experiment: GR-GFP Redistribution (AID 450;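 active = compounds whose dose series gives a full or clear partial fitted curve of increased nuclear translocation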; also: potency is read from the fitted curve at half-maximal effect); conditions: U2OS GR-GFP nuclear translocation, laser cytometry, 2 h
[6] = target: Glucocorticoid receptor (Homo sapiens) (UniProt P04150); experiment: GR-EFC Redistribution (AID 451; calls by dose curve; also: potency is read from the fitted curve at half-maximal effect); conditions: CHO-K1 GR-EFC translocation, beta-gal luminescence, 2 h
Summary of the method: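 CHO-K1 cells stably expressing nuclear-localized β-gal enzyme acceptor and GR fused C-terminally to the enzyme donor fragment; ligand-driven nuclear translocation restores β-gal by complementation. Compounds titrated up to 46 uM final, 2 h at 37 °C; luminescence read.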

[7] = target: Mitogen-activated protein kinase 10 (Mus musculus) (UniProt Q61831); experiment: JNK3 AlphaScreen Assay (AID 530; active = well fitted curve in either direction with a large enough effect, not every such curve was filed as active;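 also: kinase came from lysate of stimulated human HepG2 cells; signal reports phosphorylation of biotinylated GST-cJun 1-79 at Ser73 with 10 µM ATP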)
Summary of the method: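 Phosphorylation of biotinylated GST-cJun(1-79) at Ser73 is measured by AlphaScreen proximity luminescence. Enzyme is JNK3 in HepG2 lysates activated with interleukin-1beta and tumor necrosis factor alpha; ATP is 10 uM final.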

[8] = target: 3',5'-cyclic-AMP phosphodiesterase 4B (Homo sapiens) (UniProt Q07343); experiment: qHTS Assay for Inhibitors of PDE-IV (AID 607; active = well fitted activation curve with a large enough effect in the main read-out, with a control signal flat, not every such curve was filed as active)
Summary of the method: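 HEK293 ACTOne cells with CNG channel (1000/well), endogenous PDE4; membrane potential dye, compounds up to 22.9 uM final. Fluorescence Ex 535/Em 590; RO 20-1724 (100 uM final) as reference.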

[9] = target: Guanine nucleotide-binding protein G(i) subunit alpha-1 (Homo sapiens) (UniProt P63096); experiment: qHTS Assay for Inhibitors of RGS12 GoLoco Motif Activity (Green Fluorophore) (AID 879);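 also: negative values mean loss of peptide binding seen as reduced polarization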
Summary of the method: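 A drop in FITC polarization marked displacement of the FITC-tagged RGS12 GoLoco peptide (10 nM) from Gαi1 (50 nM). Compounds were incubated 10 min at room temperature in Tris pH 7.5 buffer containing 150 mM NaCl, 0.1 mM GDP and 0.05% NP40; unlabeled peptide titration served as control.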

[10] = qHTS Assay for Identification of Small Molecule Antagonists for NFkB Signaling Pathway (AID 895; active = well fitted inhibition curve with a large enough effect in the signal ratio, with a control signal flat, not every such curve was filed as active; the % refers to the signal ratio; also: potency is read from the fitted curve at half-maximal effect)
Summary of the method: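 NFkB-bla ME-180 cervical carcinoma cells with beta-lactamase reporter under NFkB response element; compounds added, then TNF alpha at 10 pM final (EC50), 5 h at 37 C. LiveBLAzer substrate 2 h, room temperature; emission 460/530 nm at 405 nm excitation.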

[11] = qHTS Assay for Identification of Small Molecule Agonists for Thrombopoietin (TPO) Signaling Pathway (AID 917)
Summary of the method: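 First, Ba/F3 cells with human TPO receptor were held overnight without IL-3. Next, compounds and TPO (26 pM final) were added. After 24 hrs at 37 C, luciferase detection reagent was added and luminescence measured following 10 min at room temperature.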

[12] = target: Muscarinic acetylcholine receptor M1 (Rattus norvegicus) (UniProt P08482); experiment: qHTS Assay for Antagonists of Acetylcholine Muscarinic M1 Receptor: Measurement of IP-One Response (AID 944); also: nearly all actives have a fitted effect of over 75% in size
Summary of the method: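 IP1 accumulation measured via TR-FRET between d2-IP1 and Eu-cryptate anti-IP1 antibody after carbachol (200 nM, EC80) stimulation for 30 min; rat M1-transfected CHO cells received compound 10 min before agonist.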

[13] = target: Pyruvate kinase (Leishmania mexicana) (UniProt Q27686); experiment: qHTS Validation Assay for Inhibitors of Leishmania Mexicana Pyruvate Kinase (AID 945)
Summary of the method: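 LmPYK E451W 0.2 nM; 0.5 mM PEP, 0.1 mM ADP, 7 mM MgCl2, 50 mM KCl, imidazole pH 7.2, 0.01% Tween 20, 0.05% BSA; 1 h RT; PKLight luminescence; DMSO-normalized.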

[14] = target: Pyruvate kinase PKM (Homo sapiens) (UniProt P14618); experiment: qHTS Assay for Activators of Human Muscle Pyruvate Kinase (AID 954; active = well fitted curve in the direction sought with a large enough effect, not every such curve was filed as active)
Summary of the method: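 Compound pinned into substrate mix (0.5 mM PEP, 0.1 mM ADP), then 0.1 nM PKM2 added; 1 h, RT. Stop/detection luciferase reagent added, luminescence read. Normalized to no-inhibition and no-enzyme or reference-inhibitor controls.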

[15] = target: Alpha-galactosidase A (Homo sapiens) (UniProt P06280); experiment: Counterscreen for Glucocerebrosidase Inhibitors: qHTS Assay for Human alpha-Galactosidase at pH 4.5 (AID 992)
Summary of the method: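 Steps: enzyme (2 nM final), then compound across 0.7 nM to 77 uM, then 80 uM fluorogenic galactopyranoside substrate; incubate 20 min at room temperature; quench at pH 10; measure fluorescence at 365/440 nm.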

[16] = target: alpha-glucosidase (Oryza sativa, rice) (UniProt Q653V4); experiment: Counterscreen for Glucocerebrosidase Inhibitors: qHTS Assay for Rice alpha-Glucosidase at pH 5.0 (AID 997)
Summary of the method: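 Endpoint fluorogenic assay at pH 5.0: compounds (0.7 nM to 77 uM) titrated against 4 nM rice enzyme and 400 uM 4-MU-alpha-glucoside for 20 min at room temperature; NaOH/glycine stop, read ex 365/em 440 nm, Hill-fitted AC50.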

[17] = target: Cytochrome P450 3A4 (Homo sapiens) (UniProt P08684); experiment: qHTS Assay for Activators of Cytochrome P450 3A4 (AID 885); also: nearly all actives have a fitted effect of over 65% in size
Summary of the method: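 Human CYP3A4 dealkylates Luciferin-PPXE to luciferin, which luciferase detection converts to light. Substrate was at its KM (25uM), buffer 200mM KPO4, reaction 60 min at RT.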

[18] = target: Muscarinic acetylcholine receptor M1 (Rattus norvegicus) (UniProt P08482); experiment: qHTS Assay for Antagonists of Acetylcholine Muscarinic M1 Receptor: Kinetic Measurement of Intracellular Calcium Response (AID 943);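 also: Fluo-4 calcium signal as peak divided by basal fluorescence over 4 min; nearly all actives have a fitted effect of over 75% in size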
Summary of the method: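 Antagonism measured as reduction of carbachol-evoked (EC80, 100 nM final) calcium flux in rat M1-CHO cells after 10 min compound exposure. Fluo-4 signal read kinetically; ratio of maximal to basal fluorescence.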

Cytochrome P450 1A2 (Homo sapiens), sequence (P05177 whole entry, looked up): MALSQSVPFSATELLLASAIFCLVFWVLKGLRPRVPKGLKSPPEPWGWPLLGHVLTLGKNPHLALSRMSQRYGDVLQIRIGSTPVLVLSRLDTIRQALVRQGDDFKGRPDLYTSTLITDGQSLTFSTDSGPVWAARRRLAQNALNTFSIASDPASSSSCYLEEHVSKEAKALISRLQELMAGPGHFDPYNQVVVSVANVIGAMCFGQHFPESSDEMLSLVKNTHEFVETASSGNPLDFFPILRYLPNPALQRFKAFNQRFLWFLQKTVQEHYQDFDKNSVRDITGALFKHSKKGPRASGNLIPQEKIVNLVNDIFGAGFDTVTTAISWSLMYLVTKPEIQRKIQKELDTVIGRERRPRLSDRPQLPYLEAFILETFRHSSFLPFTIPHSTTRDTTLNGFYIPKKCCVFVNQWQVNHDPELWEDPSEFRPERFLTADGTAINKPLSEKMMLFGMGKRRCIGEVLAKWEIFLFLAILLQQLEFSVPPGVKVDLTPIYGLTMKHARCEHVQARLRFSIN
Guanine nucleotide-binding protein G(i) subunit alpha-1 (Homo sapiens), sequence (P63096 whole entry, looked up): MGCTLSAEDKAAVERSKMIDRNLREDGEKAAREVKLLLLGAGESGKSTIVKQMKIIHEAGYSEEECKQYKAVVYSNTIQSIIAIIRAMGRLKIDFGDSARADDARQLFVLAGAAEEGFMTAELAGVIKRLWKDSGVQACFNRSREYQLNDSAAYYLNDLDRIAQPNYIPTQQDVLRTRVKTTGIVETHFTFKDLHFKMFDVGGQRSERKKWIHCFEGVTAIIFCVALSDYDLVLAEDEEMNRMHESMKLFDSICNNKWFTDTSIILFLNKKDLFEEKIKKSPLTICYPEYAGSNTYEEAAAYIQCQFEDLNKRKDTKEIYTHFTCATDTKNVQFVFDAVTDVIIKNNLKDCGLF
Pyruvate kinase (Leishmania mexicana), sequence (Q27686 2-499 E452W): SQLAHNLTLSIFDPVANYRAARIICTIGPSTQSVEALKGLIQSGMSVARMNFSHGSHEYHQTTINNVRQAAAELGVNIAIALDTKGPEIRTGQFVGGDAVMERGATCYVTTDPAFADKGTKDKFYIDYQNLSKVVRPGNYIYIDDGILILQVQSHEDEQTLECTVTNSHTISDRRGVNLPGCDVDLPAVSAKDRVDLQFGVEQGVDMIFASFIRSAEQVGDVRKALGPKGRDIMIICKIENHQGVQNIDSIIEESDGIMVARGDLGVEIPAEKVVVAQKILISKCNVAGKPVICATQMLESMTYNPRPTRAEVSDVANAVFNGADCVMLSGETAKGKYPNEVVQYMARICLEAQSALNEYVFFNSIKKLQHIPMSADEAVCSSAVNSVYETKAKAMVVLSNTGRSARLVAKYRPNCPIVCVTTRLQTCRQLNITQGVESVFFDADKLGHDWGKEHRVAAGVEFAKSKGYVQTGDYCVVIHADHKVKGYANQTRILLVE
Alpha-galactosidase A (Homo sapiens), sequence (P06280 whole entry, looked up): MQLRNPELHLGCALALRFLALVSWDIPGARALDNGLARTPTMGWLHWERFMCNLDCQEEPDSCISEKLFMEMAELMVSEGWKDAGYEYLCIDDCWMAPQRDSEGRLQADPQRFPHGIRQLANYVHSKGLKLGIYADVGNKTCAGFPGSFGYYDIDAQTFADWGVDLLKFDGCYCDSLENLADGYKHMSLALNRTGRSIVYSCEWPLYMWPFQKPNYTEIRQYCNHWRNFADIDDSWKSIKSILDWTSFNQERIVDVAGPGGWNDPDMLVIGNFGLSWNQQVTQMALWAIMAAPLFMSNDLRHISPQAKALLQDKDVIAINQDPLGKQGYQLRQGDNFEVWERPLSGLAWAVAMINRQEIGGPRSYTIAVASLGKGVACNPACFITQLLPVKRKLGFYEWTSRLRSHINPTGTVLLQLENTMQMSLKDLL
Pyruvate kinase PKM (Homo sapiens), sequence (P14618 whole entry, looked up): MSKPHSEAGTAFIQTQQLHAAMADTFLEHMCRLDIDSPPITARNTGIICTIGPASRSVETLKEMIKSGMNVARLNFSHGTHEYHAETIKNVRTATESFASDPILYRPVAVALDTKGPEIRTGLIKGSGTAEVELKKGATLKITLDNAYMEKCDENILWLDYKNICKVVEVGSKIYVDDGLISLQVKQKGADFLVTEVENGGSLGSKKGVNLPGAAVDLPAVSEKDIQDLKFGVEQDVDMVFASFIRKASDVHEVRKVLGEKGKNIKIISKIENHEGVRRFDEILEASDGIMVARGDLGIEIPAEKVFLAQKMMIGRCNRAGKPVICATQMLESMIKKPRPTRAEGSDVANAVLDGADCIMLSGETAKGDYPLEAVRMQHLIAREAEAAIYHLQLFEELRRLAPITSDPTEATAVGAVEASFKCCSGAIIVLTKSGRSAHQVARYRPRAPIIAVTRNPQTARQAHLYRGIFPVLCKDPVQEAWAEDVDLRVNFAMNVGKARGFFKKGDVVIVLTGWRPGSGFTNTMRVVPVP
Glucocorticoid receptor (Homo sapiens), sequence (P04150 whole entry, looked up, the tested form may be a part): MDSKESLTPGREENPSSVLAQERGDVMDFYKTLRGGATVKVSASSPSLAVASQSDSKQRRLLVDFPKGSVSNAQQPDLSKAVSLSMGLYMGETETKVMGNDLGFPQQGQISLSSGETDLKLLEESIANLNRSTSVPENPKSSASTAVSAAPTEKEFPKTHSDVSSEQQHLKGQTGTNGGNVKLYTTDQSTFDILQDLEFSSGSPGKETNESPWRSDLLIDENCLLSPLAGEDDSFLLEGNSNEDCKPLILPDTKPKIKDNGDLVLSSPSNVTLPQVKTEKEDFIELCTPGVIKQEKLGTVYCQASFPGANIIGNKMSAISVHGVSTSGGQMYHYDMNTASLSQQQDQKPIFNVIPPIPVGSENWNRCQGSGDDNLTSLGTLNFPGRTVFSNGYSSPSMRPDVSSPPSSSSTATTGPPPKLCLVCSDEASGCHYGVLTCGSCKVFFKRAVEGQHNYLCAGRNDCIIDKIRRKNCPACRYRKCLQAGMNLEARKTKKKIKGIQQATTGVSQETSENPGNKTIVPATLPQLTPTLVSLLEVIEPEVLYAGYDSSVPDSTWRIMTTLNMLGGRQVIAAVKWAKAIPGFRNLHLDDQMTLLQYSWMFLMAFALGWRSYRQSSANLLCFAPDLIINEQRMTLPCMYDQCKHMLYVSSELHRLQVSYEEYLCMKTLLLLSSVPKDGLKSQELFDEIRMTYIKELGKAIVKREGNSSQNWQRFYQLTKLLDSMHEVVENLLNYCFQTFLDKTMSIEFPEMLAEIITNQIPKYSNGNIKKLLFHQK
Muscarinic acetylcholine receptor M1 (Rattus norvegicus), sequence (P08482 whole entry, looked up): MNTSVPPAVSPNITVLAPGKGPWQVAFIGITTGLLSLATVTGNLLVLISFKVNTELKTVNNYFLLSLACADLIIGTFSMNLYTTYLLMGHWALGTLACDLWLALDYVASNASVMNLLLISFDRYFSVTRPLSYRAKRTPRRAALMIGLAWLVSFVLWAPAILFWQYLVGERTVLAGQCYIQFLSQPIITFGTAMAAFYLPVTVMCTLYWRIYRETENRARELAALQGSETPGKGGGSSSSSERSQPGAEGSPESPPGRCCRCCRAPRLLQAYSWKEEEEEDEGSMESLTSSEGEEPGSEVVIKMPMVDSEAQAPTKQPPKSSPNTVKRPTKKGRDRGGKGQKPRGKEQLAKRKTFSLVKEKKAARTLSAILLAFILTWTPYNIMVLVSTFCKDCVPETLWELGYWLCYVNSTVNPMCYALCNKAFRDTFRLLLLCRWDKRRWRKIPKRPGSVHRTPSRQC
3',5'-cyclic-AMP phosphodiesterase 4B (Homo sapiens), sequence (Q07343 whole entry, looked up): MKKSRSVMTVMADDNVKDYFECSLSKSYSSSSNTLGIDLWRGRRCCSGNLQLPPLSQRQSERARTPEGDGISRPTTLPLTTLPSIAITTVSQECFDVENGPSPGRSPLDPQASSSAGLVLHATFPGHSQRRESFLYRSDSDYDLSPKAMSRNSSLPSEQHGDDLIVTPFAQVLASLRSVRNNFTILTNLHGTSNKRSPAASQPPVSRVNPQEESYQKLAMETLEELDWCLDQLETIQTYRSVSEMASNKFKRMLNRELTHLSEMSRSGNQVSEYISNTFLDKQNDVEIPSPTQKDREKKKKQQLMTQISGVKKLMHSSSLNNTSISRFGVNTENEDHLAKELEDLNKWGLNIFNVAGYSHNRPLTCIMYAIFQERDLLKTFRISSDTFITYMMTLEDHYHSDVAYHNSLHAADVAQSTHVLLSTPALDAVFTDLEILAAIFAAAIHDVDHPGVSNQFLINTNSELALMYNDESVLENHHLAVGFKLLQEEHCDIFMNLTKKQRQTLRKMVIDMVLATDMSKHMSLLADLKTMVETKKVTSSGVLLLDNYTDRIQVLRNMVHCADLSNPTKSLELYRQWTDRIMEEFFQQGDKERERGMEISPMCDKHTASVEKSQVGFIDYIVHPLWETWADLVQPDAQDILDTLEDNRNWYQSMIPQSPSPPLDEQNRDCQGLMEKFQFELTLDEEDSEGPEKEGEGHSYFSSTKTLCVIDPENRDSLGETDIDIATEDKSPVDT
Cytochrome P450 3A4 (Homo sapiens), sequence (P08684 whole entry, looked up): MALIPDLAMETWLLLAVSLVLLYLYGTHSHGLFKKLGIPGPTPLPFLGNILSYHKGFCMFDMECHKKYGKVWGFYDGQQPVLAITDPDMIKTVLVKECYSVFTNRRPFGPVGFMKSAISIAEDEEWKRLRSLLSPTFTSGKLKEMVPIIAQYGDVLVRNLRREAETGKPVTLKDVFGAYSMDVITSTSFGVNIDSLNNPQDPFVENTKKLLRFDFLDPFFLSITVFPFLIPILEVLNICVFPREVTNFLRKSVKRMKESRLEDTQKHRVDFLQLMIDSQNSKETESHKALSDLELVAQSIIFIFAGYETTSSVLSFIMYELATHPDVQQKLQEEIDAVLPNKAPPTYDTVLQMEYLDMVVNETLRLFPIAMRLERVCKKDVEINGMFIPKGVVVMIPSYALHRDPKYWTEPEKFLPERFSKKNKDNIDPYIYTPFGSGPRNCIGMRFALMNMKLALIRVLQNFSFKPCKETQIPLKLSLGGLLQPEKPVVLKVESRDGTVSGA

SMILES | activity change, negative = inhibition [1] | Potency [2] | activity change, negative = inhibition [3] | activity, negative = inhibition [4] | Potency [5] [µM] | Potency [6] [µM] | Potency [7] | Potency [8] | outcome [9] | Potency [10] | outcome [11] | Potency [12] | outcome [13] | outcome [14] | outcome [15] | Potency [16] | Potency [17] | Potency [18]
NCC[C@H]1CCC[C@H](CCN)N1 | 2.44% [at 38 µM] | inactive | 2.27% [at 38 µM] | -5.59% [at 38 µM] | > 46 | > 46 | inactive | inactive | inactive | inactive | inactive | inactive | inactive | inactive | inactive | inactive |  | 
C[C@H]1CN(S(=O)(=O)c2cccc3cnccc23)CCN1 | -12.4% [at 38 µM] | inactive | 1.25% [at 38 µM] | 2.7% [at 38 µM] | > 46 | > 46 | inactive | inactive | inactive | 2.82 µM (active) | inactive | inactive | inactive | inactive | inactive | inactive | inactive | inactive
CCCCCCCCCCCCCCC/C=C\[C@H](O)[C@@H](NC(=O)CCCCCCCCCCCCC)OC (tested in a mixture with another compound) | 15.5% [at 38 µM] | inactive | 13% [at 38 µM] | -20.2% [at 38 µM] | > 46 | > 46 | inactive | inactive | inactive |  | inactive | inactive | inactive | inactive | inactive | inactive |  | inactive
O=[N+]([O-])c1ccc(CSc2ncnc3c2ncn3[C@@H]2O[C@@H](CO)[C@@H](O)[C@H]2O)cc1 | -12.2% [at 38 µM] | inactive | 11% [at 38 µM] | 29.7% [at 38 µM] | > 46 | > 46 | inactive | inactive | inactive | inactive | inactive | inactive | inactive | inactive | inactive | inactive |  | 
NC[C@H](O)C1CCCCCCC1 | 3.98% [at 38 µM] | inactive | 4.63% [at 38 µM] | 14.7% [at 38 µM] | > 46 | > 46 | inactive | inactive | inactive |  | inactive | inactive | inactive | inactive | inactive | inactive |  | inactive
